Values without a mark were called inactive.
Legend:
[1] = test system: Schistosoma mansoni schistosomula (NMRI); assay: phenotypic severity score (0-4); higher = more antischistosomal effect, active = 2 or more; details: 10 µM
[2] = test system: Schistosoma mansoni schistosomula (Liberian); assay: drug effect (1 - score/DMSO control score) (fraction); higher = more antischistosomal effect, active = 0.5 or more; extreme values may be limits of the assay; details: 10 µM
Summary of the method: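 Drug effect was calculated by comparing the mean score of the test wells with the mean score of the DMSO wells, and any negative value was set to zero. Duplicate wells of 50 Liberian-strain S. mansoni schistosomula, mechanically transformed from cercariae and pre-incubated at least 12 h, received 10 µM compound in Medium 199 with 5% FCS at 37 °C, 5% CO2, with 0.1% DMSO in the comparison wells. Visual scoring at 10× took place at 24, 48 and 72 h on a quarter-point scale from 3 (normal) to 0 (dead), and a plate counted only if its DMSO wells averaged at least 2.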
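Wherever phenotypic severity score (0-4) is given: visual microscopic scoring of shape, motility and density changes versus 0.5% DMSO solvent controls, one point per descriptor, degeneracy or death scored 4, mean of duplicate wells.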

| SMILES | phenotypic severity score ([1]; 24 h) | phenotypic severity score ([1]; 48 h) | phenotypic severity score ([1]; 72 h) | drug effect ([2]; 24 h) | drug effect ([2]; 48 h) | drug effect ([2]; 72 h) |
| --- | --- | --- | --- | --- | --- | --- |
| O=C(NCc1ccoc1)N1CCN(Cc2ccc3c(c2)OCO3)CC1 | 0 | 0 | 0 | 0.136 | 0.2 | 0.182 |
| Cc1cc(C(=O)Nc2cnn(Cc3ccc(Cl)cc3Cl)c2)no1 | 0 | 0 | 0 | 0.182 | 0.1 | 0.127 |
| c1csc(-c2cnc3sc(NCC4CCOCC4)nn23)c1 | 0 | 0 | 0 | 0.182 | 0.55 (active) | 0.345 |
| COc1ccc(Nc2ccccc2NC(=O)c2ccc(O)nc2)cc1 | 0 | 0 | 0 | 0.182 | 0.45 | 0.4 |
| CN(C)CCNC(=O)N1CCCN(c2ncnc3cc(-c4ccccc4)sc23)CC1 | 0 | 0 | 0 | < 0 | 0.2 | 0.556 (active) |
| COC(=O)c1cccc2oc(-c3cccc(OC)c3NC(=O)c3cc(-c4ccccc4)on3)nc12 | 0 | 0 | 0 | 0.351 | 0.333 | 0.312 |
| COc1cncc(-c2cncc(N3CCN(c4ccncc4)CC3)n2)c1 | 1 | 0 | 0 | 0.351 | 0.389 | 0.688 (active) |
| O=C(c1cc2ccccc2o1)N1CCN(Cc2ccc3c(c2)OCO3)CC1 | 0 | 0 | 0 | 0.182 | 0.15 | 0.236 |
| N#Cc1nc(-c2ccccc2)oc1S(=O)(=O)c1ccc(Cl)cc1 | 0 | 0 | 1 | 1 (active) | 1 (active) | 1 (active) |
| O=C(NC1CC1)c1ccc(CSCc2ccccc2Cl)o1 | 1 | 0 | 1 | 0.405 | 0.444 | 0.562 (active) |
| O=C(Nc1ccc(N2CCNCC2)cc1)c1ccn2ncc(-c3cccc(Cl)c3)c2n1 | 2 (active) | 4 (active) | 4 (active) | 0.73 (active) | 0.778 (active) | 0.938 (active) |
| OCCc1ccc(Nc2nccc(-c3nnc4ccccn34)n2)cc1 | 0 | 1 | 4 (active) | 0.2 | 0.556 (active) | 0.562 (active) |
| CCCCc1ccc(C(=O)Nc2nccc3ccccc23)nc1 | 1 | 0 | 1 | 0.1 | 0.167 | 0.188 |
| COc1ccc(CCN2CCC(NCc3cccc(N(C)C)c3)CC2)cc1 | 0 | 0 | 0 | < 0 | 0.027 | 0.0303 |
| Cc1ccc(S(=O)(=O)n2cc(-c3ccnc(N)c3)c3cc(Br)cnc32)cc1 | 2 (active) | 3 (active) | 3 (active) | 0.45 | 0.568 (active) | 0.515 (active) |
| CC(=O)Nc1ccc(NC(=O)c2cc(-c3cc(Cl)ccc3O)[nH]n2)cc1 | 0 | 0 | 0 | 0.227 | 0.15 | 0.127 |
| Brc1c(-c2ccc3c(c2)OCO3)nc2ncccn12 | 0 | 0 | 0 | 0.182 | 0.2 | 0.127 |
| Nc1nccc2ccc(-c3ccc4nccn4c3)cc12 | 4 (active) | 4 (active) | 4 (active) | 0.568 (active) | 0.778 (active) | 0.75 (active) |
| CC(C)(C)C(=O)N(CCCCCCN1C[C@H](O)[C@@H](O)[C@H](O)[C@H]1CO)C1CCCCCC1 | 0 | 2 (active) | 4 (active) | 0.25 | 0.556 (active) | 1 (active) |
| CC(C(=O)N1CCCC1)N1CCN(S(=O)(=O)c2ccc(C(C)(C)C)cc2)CC1 (stereo unspecified) | 1 | 0 | 0 | 0.05 | 0.027 | 0.0909 |
| CN1CCN(c2nccc3nc(-c4ccc(F)c(F)c4)[nH]c23)CC1 | 0 | 0 | 0 | < 0 | 0.1 | 0.167 |
